Most compounds without a hit are left out; they make up all but 19% or so of the library.
HT1080NT lethal: kills 2HG-producing HT-1080-NT fibrosarcoma cells. Potency, µM (highest dose often 46.1 µM), without a hit: at the highest dose activity, negative = less viability, most hits filed as cytotoxic. AID 686970. HT-1080-NT fibrosarcoma viability, CellTiter-Glo ATP luminescence, 48 h. 1.6% of 360,000 active;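 also: NT is the 2HG producing partner of a matched IDH1 knockdown line; potency is read from the fitted curve at half-maximal effect; 0% = DMSO-treated cells and -100% = media-only wells without cells; nearly all actives have a fitted effect of over 55% in size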
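Viability by CellTiter-Glo luminescence after 48 h compound exposure at 37C of HT-1080-NT cells (750/well, RPMI, 5% FBS). % activity scaled between DMSO wells and medium-only wells, then curve-fitted and categorized by curve class.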
ELG1 repair inh: ELG1-dependent DNA repair inhibition; AID 504467; HEK293T ELG1-luciferase reporter, luminescence, 16 h; DNA damage induced by 5-fluorouridine; Potency, µM (highest dose often 46.1 µM), inactives show top-dose activity change, negative = inhibition, most hits filed as inhibitors; 2.3% of 330,000 active; also: potency is read from the fitted curve at half-maximal effect; nearly all actives have a fitted effect of over 55% in size
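5-Fluorouridine DNA damage + compound/DMSO, 2,000 cells/well, 16 h, 37 °C/5% CO2. ONE-Glo, 30 min RT, luminescence. Readout = decrease in reporter signal.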
HT1080 IDH1KD tx: kills HT-1080 cells with IDH1 knockdown | HT-1080 IDH1 knockdown viability, ATP luminescence, 48 h | Potency, µM (titrated, usually from 46.1 µM), for inactives: at the top dose activity, negative = toxicity, most hits filed as cytotoxic | 2% of 360,000 active | AID 686971;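 also: potency is read from the fitted curve at half-maximal effect; 0% = DMSO wells and -100% = cell-free medium wells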
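In this qHTS, HT-1080 cells depleted of IDH1 are exposed for 48 h at 37 °C to compound titrations. Toxicity is scored from CellTiter-Glo luminescence, with DMSO as full viability and medium alone as none.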
TDP1 cell noCPT: qHTS for Inhibitors of human tyrosyl-DNA phosphodiesterase 1 (TDP1): qHTS in cells in absence of CPT | DT40 Tdp1-/- hTDP1 cells, no CPT, ATP luminescence, 48 h | Potency, µM (titrated, usually from 46.2 µM), for inactives: at the highest dose activity change, negative = growth inhibition, usual class: inhibitors | 15% of 420,000 active | AID 686978, 2013; also: potency is read from the fitted curve at half-maximal effect; nearly all actives have a fitted effect of over 55% in size
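Cells were dispensed at 400 per well, compounds added by pin tool, plates incubated ≥48 hr at 37 °C, then CellTiter-Glo added for 30 min at room temperature before luminescence reading. Line: DT40 Tdp1-/- complemented with hTDP1; camptothecin omitted.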
DT40 TDP1 CPT: DT40-hTDP1 cell growth loss with CPT. chicken DT40 Tdp1-/-;hTDP1 cells + 20 nM CPT, ATP luminescence, 48 h. AID 686979. Potency, µM (series often up to 46.2 µM), inactives show top-dose activity change, negative = growth inhibition, most hits filed as inhibitors. 12% of 420,000 active; also: potency is read from the fitted curve at half-maximal effect; nearly all actives have a fitted effect of over 55% in size
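Chicken DT40 Tdp1-/- cells complemented with human TDP1, 400 cells/well, exposed to compounds plus 20 nM camptothecin for at least 48 h at 37 C; viability read as ATP content by CellTiter-Glo luminescence.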
IL-1B inflam inh: inflammasome signaling inhibition, IL-1 beta readout; THP-1 LPS/ATP IL-1B secretion, AlphaLISA, 16 h; hits give low values; activity change, % at 57.5 µM; 4.7% of 360,000 active; AID 743279; in the data active = activity change below about -50%; inconclusive = mostly about -30% to -49%
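Secreted IL-1B measured by AlphaLISA bead assay after 16 h compound exposure of THP-1 cells; compounds (final up to 57.5 uM) added 1 h before LPS (250 ng/mL) and ATP (1.25 mM) stimulation; lower signal means less secretion.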
An asterisk follows results filed as active; u = inconclusive; x = no result given; [ ] = remark or other dose. Unless noted, calls follow the shape of the dose curve; as a rule, active = well fitted curve in the direction sought with a large enough effect; inconclusive = small, poorly fitted or top-dose-only effect, or another doubt; inactive = no such curve, though single readings can be large; an effect the other way counts as inactive or inconclusive. Unless noted, % is scaled to controls: 0 for no effect and ±100 for the full control effect.

SMILES	HT1080NT lethal	ELG1 repair inh	HT1080 IDH1KD tx	TDP1 cell noCPT	DT40 TDP1 CPT	IL-1B inflam inh
COc1ccc(/C=C/C(=O)NC(=S)NNC(=O)Cc2cccs2)cc1	14.6µM*	u	16.4µM*	u	20.6µM*	70.6
Cc1ccc(-c2cn3c(n2)sc2cc(C(=O)NC4CCCCCC4)ccc23)c(C)c1	x	x	x	-27.2%	u	x
C#CCn1c(C2CC(=O)N(c3ccc(OC)cc3)C2)nc2ccccc21 (stereo unspecified)	x	x	x	-16.5%	-4.4%	x
O=C1OC[C@@H]2CCCN2C(=O)[C@H](CC(=O)N(CCO)Cc2ccccc2)C/C=C\C[C@H]1Cc1ccc(F)cc1	-4.5%	1.1%	-0.6%	u	u	-2.4
COCCn1c(C)cc(C(=O)COC(=O)/C=C/c2ccc(OC)cc2OC)c1C	9.3%	-16.3%	11.1%	u	-3.3%	-12.6
CCOC(=O)c1cnc2ccc(C(=O)OC)cc2c1Nc1ccc(C(=O)O)cc1	8.8%	u	-28.7%	-8.3%	-16.2%	22.3
CC1Cc2nc(SCC(N)=O)n(Cc3ccccc3)c(=O)c2S1 (stereo unspecified)	-4.2%	-3.6%	-1.5%	-20.7%	-1.9%	-11.3
Cc1cc(C(=O)CSc2nnnn2-c2ccc(O)cc2)c(C)n1C	7.5%	u	22.8%	16.4µM*	u	3.0
c1csc(-c2nc(NCC3CCCO3)c3ccccc3n2)c1 (stereo unspecified)	-13.1%	-20.9%	-10.9%	u	u	-90.4*
O=C(c1ccc(-c2cccc(Cl)c2)o1)N1CCN(c2ccc([N+](=O)[O-])cc2)CC1	-0.1%	u	2.1%	20.6µM*	u	18.1
CC(C)n1ncc2c(C(=O)Nc3cccc(C#N)c3)cc(C3CC3)nc21	-23.8%	u	u	u	u	-57.6*
Cc1cccc(CN2CCN(C3CN(Cc4ccc([N+](=O)[O-])cc4)S(=O)(=O)C3)CC2)c1 (stereo unspecified)	-6.6%	x	u	23.1µM*	16.4µM*	-7.3
CCC(C)N(C(=O)c1csnn1)C(C(=O)NC1CCCC1)c1ccc(F)cc1 (stereo unspecified)	14.4%	-14.1%	9.4%	-29.6%	-15.3%	17.4
CN1CCCCC1C(=O)N1CCC(Oc2cccc(CN3CCN(c4ccccn4)CC3)c2)CC1 (stereo unspecified)	x	x	x	u	11.9%[9.04 µM]	x
COc1ccccc1NS(=O)(=O)c1cccc(NC(=O)c2cncc(Br)c2)c1	u	u	u	18.4µM*	u	-20.6
CC(C)COC(=O)N(C)C[C@@H]1OCc2cnnn2CCCC(=O)N([C@@H](C)CO)C[C@H]1C	8.3%	x	0.0%	3.0%	2.9%	12.4
C/C(=N/NC(=O)c1cc(C)[nH]n1)c1ccco1	6.8%	u	5.1%	-21.6%	3.3%	3.2
Cc1c(Cl)cccc1NC(=O)CSc1ccc(-c2ccccn2)nn1	x	x	x	23.1µM*	u	x
O=C(Nc1ccc(N2CCN(C(=O)c3ccco3)CC2)cc1)c1ccc(F)cc1	16.8%	20.6µM*	17.9%	20.6µM*	u	-19.9
CC1(C(=O)NS(=O)(=O)c2cccs2)CCN1C(=O)c1ccccc1CCc1ccccc1 (stereo unspecified)	0.7%	x	-1.3%	-9.5%	-5.4%	37.0
COc1ccc(C(=O)NCC(=O)OCC(=O)Nc2cccc(S(=O)(=O)N3CCCC3)c2)cc1	-5.9%	17.0%	-2.0%	-11.5%	-13.9%	-14.0
COc1cc(NC(=O)c2ccco2)c(OC)cc1NC(=O)c1cc(OC)c(OC)c(OC)c1	4.7%	u	-1.1%	20.6µM*	u	-5.0
CCOc1ccccc1-c1cc(C(=O)Nc2ccc(C(=O)O)cc2)c2ccccc2n1	0.8%	11.5%	-5.0%	-28.5%	u	24.0
COc1ccc(/C(=N/O)C(C)(C)NO)cc1	-2.1%	-1.2%	6.9%	u	u	0.0
CS(=O)(=O)Cc1cccc(C(=O)NC2CCSc3ccccc32)c1 (stereo unspecified)	-0.2%	19.2%	-10.2%	2.8%	-0.7%	14.2
SMILES	HT1080NT lethal	ELG1 repair inh	HT1080 IDH1KD tx	TDP1 cell noCPT	DT40 TDP1 CPT	IL-1B inflam inh
O=C(NC(=S)NCCN1CCOCC1)c1ccccc1	-5.8%	u	0.1%	8.2%	u	0.0
CC1CCN(C(=O)CN2c3ccc(Br)cc3-c3ccccc3S2(=O)=O)CC1	x	x	x	20.6µM*	13µM*	x
C=CC[C@@H](CC(=O)N(CCO)Cc1ccccc1)C(=O)N[C@H](C)COC(=O)[C@@H](CC=C)Cc1ccc(F)cc1	-0.1%	u	-12.9%	u	u	-1.9
CC(C)C(=O)NCC(c1ccc2c(c1)OCO2)N1CCN(c2ccccc2F)CC1 (stereo unspecified)	x	x	x	-6.7%	-2.8%	x
COc1cc(NS(=O)(=O)c2ccc3c(c2)CCCN3C(C)=O)cc(OC)c1OC	x	x	x	9.2µM*	8.2µM*	x
Oc1c(Cl)cc(Cl)cc1/C=C/c1ccc2cccc(O)c2n1	u	23.1µM*	u	u	u	10.7
COc1ccc(CN(C)CCCn2cnc3c(OC)ncnc32)cc1OC	7.0%	x	13.7%	7.8%	2.4%	8.3
CCOc1cc(C2C(C(=O)OC)=C(C)NC3=C2C(=O)c2ccccc23)ccc1OC (stereo unspecified)	x	x	x	20.6µM*	u	x
